Experimental data from PubChem BioAssay (NCI).
The panel holds about 83,000 compounds, 20% with a hit somewhere; the sample as a whole holds those more often.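 Single-dose data. Exposure time 48 hours. Values below 10 considered active.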 Active and inactive are the calls of the source.

system: MDA-MB-231 breast; experiment: NCI-60 one-dose screen, 48 h (100 = growth as untreated, 0 = no growth, -100 = all killed); settings: 10 µM unless noted

Row | Compound | growth
1 | COC(=O)c1ccc2c(c1)C(=O)c1c-2n(CCCN)c(=O)c2cc([N+](=O)[O-])ccc12 | -100% (active)
2 | O=C(Nn1c2c(sc1=Nc1ccccc1)C(=O)c1ccccc1C2=O)c1cc2ccc1CCc1ccc(cc1)CC2 | 40% (inactive)
3 | O=C(CN1C(=O)CCC1=O)Nc1ncc(Cc2ccc(F)cc2)s1 | 97.4% (inactive)
4 | Nc1ncnc2c1N=C(c1ccc(Cl)cc1)CC(c1ccc3c(c1)OCO3)N2 (stereo not drawn) | 88.6% (inactive)
5 | N#C/C(=C/c1ccc([N+](=O)[O-])cc1)n1nnc2cc(F)c(F)cc21 | 84.7% (inactive)
6 | COc1ccc(C(=O)Nc2ncc(Cc3ccc(F)cc3)s2)cc1 | 29.6% (inactive)
7 | CCN1CCN(Cc2cn(CC(=O)Nc3ccc4c(ccn4Cc4ccccc4)c3)nn2)CC1 | 91.5% (inactive)
8 | CCOC(=O)C1=C(NC)OCC1=O | 107% (inactive)
9 | CC(=O)c1cc(O)c2ccccc2c1O | 87.2% (inactive)
10 | CC1(C)CC[C@]2(c3nnc(-c4ccncc4)o3)CC[C@H]3C(=CC[C@H]4[C@@]3(C)CC[C@H]3C(C)(C)C(=O)CC[C@]43C)[C@@H]2C1 | 72.8% (inactive)
11 | CC(C)(C)n1cc(-c2ccnc(NCCCNS(=O)(=O)c3ccc(F)cc3)c2)c(-c2cccc(F)c2)n1 | 75.6% (inactive)
12 | COc1cc(CNS(=O)(=O)c2ccc(C)cc2)ccc1OCc1cn(-c2ccc(Br)cc2)nn1 | 103% (inactive)
13 | Cc1ccc(-c2csc(NC(=O)CN3CCN(c4cc5c(cc4F)c(=O)c(C(=O)O)cn5C4CC4)CC3)n2)cc1 | 6.47% (active)
